Measured values published in PubChem BioAssay (Tox21).
Results filed as inconclusive are left out. Calls of active or inactive are those of the source. Unless noted, calls come from the whole dose curve; as a rule, active = well fitted curve in the direction sought with a large enough effect in the repeat runs; inconclusive = weak or mixed curves; inactive = no such curve, though single readings can be large; an effect the other way counts as inactive or inconclusive.

Assays:
[1] = qHTS assay to identify small molecule antagonists of the thyroid receptor (TR) signaling pathway - cell viability counter screen (AID 743064); note: nearly all actives have a fitted effect of over 50% in size
In short: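 Fluorescence from CellTiter-Fluor, added after 23.5 h exposure at 37 °C, reported viability of GH3.TRE-Luc cells co-treated with compound and 1 nM T3. Measured in the same wells as the luciferase TR readout.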

[2] = qHTS assay to identify small molecule antagonists of the thyroid receptor (TR) signaling pathway (AID 743065); note: series mostly up to about 70 µM; nearly all actives have a fitted effect of over 55% in size
In short: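 GH3.TRE-Luc rat pituitary cells (two TREs driving luciferase) were dosed with compound, then stimulated with 1 nM T3 (final) for 23.5 h at 37 C. ONE-Glo luminescence was the read-out, with CellTiter-Fluor fluorescence as the cytotoxicity counter-screen.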

[3] = tested on: thyroid hormone receptor (rat, GH3 cells); test: qHTS assay to identify small molecule agonists of the thyroid receptor (TR) signaling pathway (AID 743066; calls by dose curve)
[4] = qHTS assay to identify small molecule antagonists of the estrogen receptor alpha (ER-alpha) signaling pathway - cell viability counter screen (AID 743074; calls by dose curve;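 note: HEK293 cells carrying ER-alpha-UAS-bla reporter stimulated with 17beta-estradiol; nearly all actives have a fitted effect of over 45% in size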)
[5] = qHTS assay to identify small molecule antagonists of the estrogen receptor alpha (ER-alpha) signaling pathway using the BG1 cell line - cell viability counter screen (AID 743081);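 note: compound given together with 17beta-estradiol as the ER stimulus; series mostly up to about 70 µM; nearly all actives have a fitted effect of over 45% in size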
[6] = molecular target: Aromatase (Homo sapiens) (UniProt P11511); test: qHTS assay to identify aromatase inhibitors (AID 743083); note: series mostly up to about 70 µM; nearly all actives have a fitted effect of over 55% in size
[7] = qHTS assay to identify aromatase inhibitors - cell viability counter screen (AID 743084);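 note: cells stimulated with testosterone during compound exposure; nearly all actives have a fitted effect of over 55% in size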
[8] = molecular target: Aryl hydrocarbon receptor (Homo sapiens) (UniProt P35869); test: qHTS assay to identify small molecule that activate the aryl hydrocarbon receptor (AhR) signaling pathway (AID 743085);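 note: HG2L7.5c1 human HepG2 liver cells with stably integrated DRE-driven firefly reporter; series mostly up to about 70 µM; nearly all actives have a fitted effect of over 15% in size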
In short: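 Cell line HG2L7.5c1 (human hepatoma, 20× DRE-luc). Plated, 5 h 37C, compound/DMSO added, 24 h 37C. CellTiter-Fluor 30 min 37C → fluorescence; then ONE-Glo 30 min RT → luminescence.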

[9] = qHTS assay to identify small molecule that activate the aryl hydrocarbon receptor (AhR) signaling pathway - cell viability counter screen (AID 743086);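 note: HepG2 liver cells carrying the AhR DRE luciferase reporter; series mostly up to about 70 µM; nearly all actives have a fitted effect of over 45% in size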
In short: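 HepG2-AhR-luc (HG2L7.5c1) cells, 4000/well, treated 24 h at 37 C with compound; viability measured as CellTiter-Fluor fluorescence after 30 min in the same wells as the luciferase read.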

[10] = molecular target: Peroxisome proliferator-activated receptor gamma (Homo sapiens) (UniProt P37231); test: qHTS assay to identify small molecule agonists of the peroxisome proliferator-activated receptor gamma (PPARg) signaling pathway (AID 743094; active = well fitted activation curve with a large enough effect in the signal ratio in the repeat runs, not every such curve was filed as active; the % refers to the signal ratio)
In short: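 Reporter activation was scored by fluorescence of cleaved LiveBLAzer B/G substrate (1 h, room temperature) in PPARg-bla HEK293H cells previously treated 17 h at 37C with DMSO-dissolved compounds.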

[11] = molecular target: Estrogen receptor (Homo sapiens) (UniProt P03372); test: qHTS assay to identify small molecule agonists of the estrogen receptor alpha (ER-alpha) signaling pathway (AID 743075; calls by dose curve;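 note: HEK293 GripTite cells with ER-alpha and UAS-driven beta-lactamase reporter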)
[12] = molecular target: Estrogen receptor (Homo sapiens) (UniProt P03372); test: qHTS assay to identify small molecule agonists of the estrogen receptor alpha (ER-alpha) signaling pathway using the BG1 cell line (AID 743079); note: nearly all actives have a fitted effect of over 20% in size
[13] = qHTS assay to identify small molecule antagonists of the estrogen receptor alpha (ER-alpha) signaling pathway using the BG1 cell line (AID 743080; calls by dose curve; note: series mostly up to about 70 µM; nearly all actives have a fitted effect of over 25% in size)
In short: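 Antagonist mode: compounds in DMSO were pinned onto BG1-Luc-4E2 cells alongside 17beta-estradiol agonist, incubated 21.5 h, and ERE-driven luciferase measured with ONE-Glo. Cytotoxicity was multiplexed using CellTiter-Fluor fluorescence.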

[14] = qHTS assay to identify small molecule antagonists of the peroxisome proliferator-activated receptor gamma (PPARg) signaling pathway - cell viability counter screen (AID 743194); note: nearly all actives have a fitted effect of over 55% in size
In short: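 Cytotoxicity counter screen in PPARg-bla HEK293H cells, same wells as reporter assay. Compounds plus 50 nM rosiglitazone (final) for 17 h at 37 C, then viability read by CellTiter-Glo luminescence.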

[15] = qHTS assay for small molecule agonists of the antioxidant response element (ARE) signaling pathway (AID 743202; active = well fitted activation curve with a large enough effect in the signal ratio in the repeat runs, not every such curve was filed as active; the % refers to the signal ratio)
In short: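 HepG2 ARE-bla cells; 16 h treatment at 37 C; FRET-based beta-lactamase fluorescence read after 2 h substrate incubation at room temperature.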

[16] = qHTS assay for small molecule agonists of the antioxidant response element (ARE) signaling pathway - cell viability counter screen (AID 743203; calls by dose curve; note: nearly all actives have a fitted effect of over 55% in size)
In short: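 Viability counter screen: stably transfected ARE-bla HepG2 line, 16 hrs compound exposure at 37C/5% CO2, ATP-based CellTiter-Glo luminescence measured in the reporter wells.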

Measured: Potency

Chain of Peroxisome proliferator-activated receptor gamma (Homo sapiens) (P37231 whole entry, looked up): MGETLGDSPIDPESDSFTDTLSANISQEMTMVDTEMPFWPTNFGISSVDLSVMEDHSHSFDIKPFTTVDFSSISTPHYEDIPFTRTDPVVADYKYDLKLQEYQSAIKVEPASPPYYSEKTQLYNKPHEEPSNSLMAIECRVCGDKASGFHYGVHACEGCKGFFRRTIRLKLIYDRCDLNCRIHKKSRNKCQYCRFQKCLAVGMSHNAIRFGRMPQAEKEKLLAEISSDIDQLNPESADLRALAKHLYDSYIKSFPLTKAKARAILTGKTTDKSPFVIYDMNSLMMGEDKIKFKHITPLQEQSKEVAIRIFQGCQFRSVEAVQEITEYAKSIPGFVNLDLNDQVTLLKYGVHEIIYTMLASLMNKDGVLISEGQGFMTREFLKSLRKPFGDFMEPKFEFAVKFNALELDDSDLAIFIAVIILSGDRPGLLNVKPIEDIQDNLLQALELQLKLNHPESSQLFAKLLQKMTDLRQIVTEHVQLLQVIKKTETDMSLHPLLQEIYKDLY
Chain of Aromatase (Homo sapiens) (P11511 whole entry, looked up): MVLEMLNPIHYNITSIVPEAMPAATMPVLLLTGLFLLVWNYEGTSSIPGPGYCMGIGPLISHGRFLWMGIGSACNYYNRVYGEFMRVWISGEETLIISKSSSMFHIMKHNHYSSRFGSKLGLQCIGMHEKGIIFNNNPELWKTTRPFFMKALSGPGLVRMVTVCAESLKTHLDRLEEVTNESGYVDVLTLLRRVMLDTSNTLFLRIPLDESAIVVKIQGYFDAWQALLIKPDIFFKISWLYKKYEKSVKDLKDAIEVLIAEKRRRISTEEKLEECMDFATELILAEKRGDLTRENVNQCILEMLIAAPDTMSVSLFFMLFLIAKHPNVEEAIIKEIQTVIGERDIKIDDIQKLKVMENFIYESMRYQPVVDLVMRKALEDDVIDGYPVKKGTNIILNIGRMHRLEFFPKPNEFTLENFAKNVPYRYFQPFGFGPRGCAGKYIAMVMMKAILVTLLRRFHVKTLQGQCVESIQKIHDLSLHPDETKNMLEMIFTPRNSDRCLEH
Chain of Estrogen receptor (Homo sapiens) (P03372 whole entry, looked up): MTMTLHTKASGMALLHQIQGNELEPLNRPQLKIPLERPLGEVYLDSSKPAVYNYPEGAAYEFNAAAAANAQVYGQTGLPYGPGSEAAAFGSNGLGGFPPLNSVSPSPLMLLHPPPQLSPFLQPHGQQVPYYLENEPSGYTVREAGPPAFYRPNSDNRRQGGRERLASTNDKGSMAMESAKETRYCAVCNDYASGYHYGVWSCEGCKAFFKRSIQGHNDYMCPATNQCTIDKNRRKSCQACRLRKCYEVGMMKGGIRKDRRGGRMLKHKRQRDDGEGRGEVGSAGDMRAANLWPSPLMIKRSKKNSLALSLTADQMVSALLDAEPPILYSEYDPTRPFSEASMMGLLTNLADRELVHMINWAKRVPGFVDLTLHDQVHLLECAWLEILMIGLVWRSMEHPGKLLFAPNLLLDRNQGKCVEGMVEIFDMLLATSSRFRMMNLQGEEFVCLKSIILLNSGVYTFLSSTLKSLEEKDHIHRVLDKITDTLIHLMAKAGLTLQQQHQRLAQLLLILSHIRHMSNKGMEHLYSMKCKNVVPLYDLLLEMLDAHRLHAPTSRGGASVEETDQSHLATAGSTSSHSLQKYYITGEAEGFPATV
Chain of Aryl hydrocarbon receptor (Homo sapiens) (P35869 whole entry, looked up): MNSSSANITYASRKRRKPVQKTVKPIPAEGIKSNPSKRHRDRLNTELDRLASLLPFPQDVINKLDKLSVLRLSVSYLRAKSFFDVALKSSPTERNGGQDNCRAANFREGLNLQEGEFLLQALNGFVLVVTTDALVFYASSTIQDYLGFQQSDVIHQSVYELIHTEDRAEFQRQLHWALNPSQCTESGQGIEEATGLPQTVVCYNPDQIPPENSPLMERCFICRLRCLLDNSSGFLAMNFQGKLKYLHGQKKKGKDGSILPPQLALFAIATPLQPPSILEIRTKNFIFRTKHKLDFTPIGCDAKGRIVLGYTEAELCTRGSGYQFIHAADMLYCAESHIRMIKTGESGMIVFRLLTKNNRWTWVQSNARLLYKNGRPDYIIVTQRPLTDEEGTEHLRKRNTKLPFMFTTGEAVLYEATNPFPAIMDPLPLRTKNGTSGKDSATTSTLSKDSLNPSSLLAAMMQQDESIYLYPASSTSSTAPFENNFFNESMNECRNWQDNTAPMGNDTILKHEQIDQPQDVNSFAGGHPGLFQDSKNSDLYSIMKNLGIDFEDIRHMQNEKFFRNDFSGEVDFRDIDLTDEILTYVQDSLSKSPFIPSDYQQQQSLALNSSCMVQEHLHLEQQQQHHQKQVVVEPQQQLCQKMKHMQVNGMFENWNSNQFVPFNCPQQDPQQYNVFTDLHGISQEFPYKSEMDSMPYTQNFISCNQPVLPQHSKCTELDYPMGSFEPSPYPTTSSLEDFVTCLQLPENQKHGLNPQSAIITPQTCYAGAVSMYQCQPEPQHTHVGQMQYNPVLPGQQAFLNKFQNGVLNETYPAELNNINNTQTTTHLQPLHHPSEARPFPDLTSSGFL

NS(=O)(=O)c1cc(Cl)c(Cl)c(S(N)(=O)=O)c1
inactive: [1] | [2] | [3] | [4] | [5] | [6] | [7] | [8]

CC(CNC(=O)c1cccnc1)NC(=O)c1cccnc1 (stereo unspecified)
not listed: [11] | [12] | [13] | [14] | [15] | [16]
inactive: all other assays above

c1ccc2c(c1)OCC(CN1CCCCC1)O2 (stereo unspecified)
not listed: [8] | [9] | [14] | [15] | [16]
inactive: all other assays above

NC(N)=NCC1COC2(CCCCC2)O1 (stereo unspecified)
not listed: [11] | [12] | [13] | [14] | [15] | [16]
inactive: all other assays above

O=c1[nH]c(=O)n([C@H]2C[C@H](O)[C@@H](CO)O2)cc1/C=C/Br
not listed: [11] | [12] | [13] | [14] | [15] | [16]
inactive: all other assays above

C[C@@H]1C[C@H]2[C@@H]3C[C@H](F)C4=CC(=O)C=C[C@]4(C)[C@@]3(Cl)[C@@H](O)C[C@]2(C)[C@H]1C(=O)COC(=O)C(C)(C)C
not listed: [8] | [13] | [14] | [15] | [16]
inactive: all other assays above

CC(C)Cc1ccc([C@H](C)C(=O)O)cc1
not listed: [9] | [14] | [15] | [16]
inactive: all other assays above

CC(C)NCC1CCc2cc(CO)c([N+](=O)[O-])cc2N1 (stereo unspecified)
not listed: [5] | [14] | [15] | [16]
inactive: all other assays above

CC1(C)S[C@@H]2[C@H](NC(=O)[C@H](N)c3ccc(O)cc3)C(=O)N2[C@H]1C(=O)O
inactive: [1] | [2] | [3] | [4] | [5] | [6] | [7] | [8]

FC(F)(F)COCC(F)(F)F
not listed: [11] | [12] | [13] | [14] | [15] | [16]
inactive: all other assays above

CC(C)c1ncc([N+](=O)[O-])n1C
not listed: [11] | [12] | [13] | [14] | [15] | [16]
inactive: all other assays above

O=C(O)COc1ccccc1/C=N/NC(=O)c1ccncc1
not listed: [8] | [14] | [15] | [16]
inactive: all other assays above

COC1[C@@H](O[C@@H]2O[C@H](C)[C@@H](O[C@H]3C[C@@](C)(O)[C@H](OC(=O)CC(C)C)[C@H](C)O3)[C@H](N(C)C)[C@H]2O)[C@@H](CC=O)C[C@@H](C)[C@@H](O)/C=C/C=C/C[C@@H](C)OC(=O)C[C@H]1OC(C)=O (stereo partly specified)
not listed: [5] | [14] | [15] | [16]
inactive: all other assays above

C1CCc2nnnn2CC1
not listed: [6] | [8] | [14] | [15] | [16]
inactive: all other assays above

CC[C@H]1OC(=O)C[C@@H](O)[C@H](C)[C@@H](O[C@@H]2O[C@H](C)[C@@H](O)[C@H](N(C)C)[C@H]2O)[C@@H](CCN2C[C@H](C)C[C@H](C)C2)C[C@@H](C)C(=O)/C=C/C(C)=C/[C@@H]1CO[C@@H]1O[C@H](C)[C@@H](O)[C@@H](OC)[C@H]1OC
not listed: [9] | [14] | [15] | [16]
inactive: all other assays above

COC1=C(OC)C(=O)C(C/C=C(\C)CC/C=C(\C)CC/C=C(\C)CC/C=C(\C)CC/C=C(\C)CC/C=C(\C)CC/C=C(\C)CC/C=C(\C)CC/C=C(\C)CCC=C(C)C)=C(C)C1=O
not listed: [9] | [14] | [15] | [16]
inactive: all other assays above

CCSCC
not listed: [9]
inactive: all other assays above
